According to PubChem BioAssay AID602449 (Sanford-Burnham Center for Chemical Genomics, 2012):
Hit rate of the full screen: of about 360,000 compounds, about 5,000 (1.4%) were called active.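 The calls were made as follows: active = inhibition of 50% or more, scaled per plate between neutral and stimulator controls; inactive = the rest.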 Only a selection was taken, and actives are over-represented in it overall.

Assay: blockers of Ca2+-induced mitochondrial swelling – biochemical, isolated mouse mitochondria, absorbance, primary screen (AID 602449);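 also: 0% = DMSO wells given calcium and 100% = 1 mM EGTA wells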
Settings: 30 min, at 10 µM, hits give high values

| SMILES | inhibition |
| --- | --- |
| CCCCn1c(O)c(C(CC)=NCc2ccco2)c(=O)[nH]c1=O | -0.1% (inactive) |
| C[C@H]1CN([C@@H](C)CO)C(=O)CCCn2nncc2CO[C@H]1CN(C)C(=O)Oc1ccccc1 | 0.9% (inactive) |
| CC(Cc1ccccc1)NCCC(c1ccccc1)c1ccccc1 (stereo not given) | 104% (active) |
| CCC(=NCCCO)c1c(O)n(-c2ccc(OC)cc2)c(=O)[nH]c1=O | 2.3% (inactive) |
| O=Cc1cn(Cc2ccc(F)cc2Cl)c2ccccc12 | 60.7% (active) |
| O=C(CCCn1c(=O)[nH]c2cc(Cl)ccc2c1=O)N1CCC2(CC1)OCCO2 | 1.1% (inactive) |
| CC(=O)NCC1=C(c2ccc3ccccc3c2)C[C@@H]2CC[C@H]1N2Cc1ccco1 | -0.6% (inactive) |
| Cc1cccc(-n2c(O)c(C=NC34CN5CN(CN(C5)C3)C4)c(=O)[nH]c2=O)c1 | 2.5% (inactive) |
| CCOc1ccc(C2SCC(=O)Nc3c2c(C)nn3C2CCOC(C)(C)C2)cc1 (stereo not given) | 0.4% (inactive) |
| CCCCC(=O)N/N=C/c1c(O)n(CCC2=CCCCC2)c(=O)[nH]c1=O | -4.5% (inactive) |
| O=C1/C(=C\c2ccc3c(c2)OCO3)N2CCC1CC2 | -0.8% (inactive) |
| COc1ccc2c(c1)[C@]13CCCCC1C(C2)N(C)CC3 (stereo not given in full) | -3% (inactive) |
| O=C(Nc1cccc2ccccc12)N1CCC2(CC1)OCCO2 | 0.6% (inactive) |
| CCN(CC)CCOC(=O)c1cc2cc(COC)ccc2o1 | -3.6% (inactive) |
| Cn1c(O)c(C=NCCCC(=O)O)c(=O)n(C)c1=O | 1.1% (inactive) |
| C=CCn1c(O)c(/C=N/N2CCOCC2)c(=O)[nH]c1=S | -1.7% (inactive) |
| Cn1c(O)c(C=Nc2ccc3c(c2)CCC3)c(=O)n(C)c1=O | -1.3% (inactive) |
| O=C(CN1CCCCC1)Nc1ccc(Br)cc1C(=O)c1ccccc1Cl | 1.1% (inactive) |

| SMILES | inhibition |
| --- | --- |
| CCCCCCN=C(CC)c1c(O)n(CCCC)c(=O)[nH]c1=O | 79.8% (active) |
| CSc1ccc(C(=O)C2CCCN(Cc3ccn[nH]3)C2)cc1 (stereo not given) | 1.7% (inactive) |
| O=C1C2CCN(CC2)C1(CO)CO | -0.5% (inactive) |
| O=c1c2ccccc2nc(-c2ccc(Cl)cc2Cl)n1-c1ccncc1 | 0.3% (inactive) |
| c1ccc(C2NCc3ccccc3-n3cccc32)cc1 (stereo not given) | 0.4% (inactive) |
| O=C(NCC1=C(c2ccc3ccccc3c2)C[C@@H]2CC[C@H]1N2Cc1ccco1)c1cccs1 | -1.7% (inactive) |
| CCCCC(=O)N/N=C/c1c(O)n(CC)c(=S)n(CC)c1=O | 58% (active) |
| CCN(CC)C(=O)c1ccc(NC(=O)c2sccc2-c2ccccc2)cc1 | 0.3% (inactive) |
| CC(=CCOc1ccc2ccc(=O)oc2c1)C1=CC(=O)C(C)(C)O1 | 1.5% (inactive) |
| COc1ccc(C2NCc3ccc4c(c3-n3cccc32)OCO4)cc1OC (stereo not given) | 68% (active) |
| CCOc1cccc(=NC2CCCCC2)c2c(C)[nH]c(C)c12 | 62.7% (active) |
| Cc1ccnc(-n2c(C)cc(/C=C3\C(=O)NC(=S)N(C)C3=O)c2C)c1 | 6.4% (inactive) |
| COc1ccc(-c2nc(CS(=O)CC(=O)N3CCC4(CC3)OCCO4)c(C)o2)cc1 (stereo not given) | 1% (inactive) |
| CCCCCCCCCCCCn1ccc(=N)cc1 | 68.6% (active) |
| COc1c(O)ccc2c1-c1c3c(cc4c1C(C2)N(C)CC4)OCO3 (stereo not given) | -0.5% (inactive) |
| Cc1ccc(C2CN(C)CC2C(=O)c2ccc(F)cc2)cc1 (stereo not given) | -0.4% (inactive) |
| Cc1ccsc1C(=O)C1CCCN(Cc2ccc(O)cc2)C1 (stereo not given) | 0.1% (inactive) |
